According to ChEMBL document CHEMBL3988442, “University of Dundee, Small-Polar-MMV Screening Library” (2021):
About 13,000 (27%) of roughly 48,000 compounds showed an effect of 50% or more. The list shows a part of the results.

system: Wolbachia pipientis; test: Anti-Wolbachia Cell-Based Screen; type: functional; set-up: scale not given: in the data most compounds retested in dose-response had high values; settings: 5 µM

Row | SMILES | Percent Effect [%]
1 | C[C@@H]1CN(Cc2ccco2)CCN1C(=O)Cc1ccccc1F | 87.95
2 | CNC(=O)[C@@H]1C[C@H]2CN(C(=O)c3ccccn3)C[C@H]2N1C(C)C | -10.28
3 | Cn1cc(CN2C[C@@H]3[C@@H](C2)OCC(=O)N3Cc2ccncc2)cn1 | -7.726
4 | CCC/C=C/c1ccc(CN2CCN(C)CC2)cn1 | -3.388
5 | O=C(O)C(F)(F)F.O=C(O)C(F)(F)F.c1ccc(N2CCC3(COCCN(Cc4cccs4)C3)C2)nc1 (stereo not drawn) | 103.3
6 | CN1C(=O)C2(CCNCC2)c2cc(F)ccc21.Cl | -10.96
7 | CCN(CC)C[C@H]1CN2CC[C@H]1C[C@@H]2CNC(=O)c1ccco1 | -16.25
8 | Fc1cccc(CN2C[C@@H]3CN(c4ncccn4)C[C@@H]3C2)c1.O=C(O)C(F)(F)F.O=C(O)C(F)(F)F | 102.6
9 | COc1ncccc1CN1C[C@@H]2OCCN(CCN(C)C)[C@@H]2C1.O=C(O)C(F)(F)F.O=C(O)C(F)(F)F.O=C(O)C(F)(F)F | 17.28
10 | CCS(=O)(=O)N1CCN(CCOC)c2ncccc2C1 | 117.1
11 | CC(=O)N1CCC(CCNC(C)Cc2ccc(F)cc2)CC1 (stereo not drawn) | 3.455
12 | CCCN1C[C@H]2CC[C@@H]1CN(C(=O)Cn1c(C)cc(C)nc1=O)C2 | -4.771
13 | CC[C@H]1CN2CC[C@H]1C[C@@H]2CNCc1ccc(OC(F)(F)F)cc1 | -1.711
14 | CC(C)N(C)Cc1cncc2c1CCN(Cc1cccs1)C2.Cl.Cl.Cl | 94.28
15 | Cc1ccc2c(c1)C1(CCNCC1)CC2NC(C)C.Cl.Cl (stereo not drawn) | -0.3898
16 | O=C(C1CC1)N1CCN2C[C@H](c3ccccc3)[C@@H](CO)[C@H]2C1 | 105.4
17 | COC(=O)NCCC(=O)NC(C)Cc1ccccc1Br (stereo not drawn) | -17.72
18 | CCCN1CCN(C(=O)Cc2nc(-c3ccco3)oc2C)CC1 | 1.326
19 | Cl.FC(F)(F)c1nc(C2CCCNC2)no1 (stereo not drawn) | 113.6
20 | CC(C)N1CCO[C@H]2CN(Cc3cc[nH]n3)C[C@H]21.O=C(O)C(F)(F)F.O=C(O)C(F)(F)F | 92.97
21 | Fc1cccnc1O[C@@H]1CC[C@H]2[C@H]1OCCN2Cc1nccs1.O=C(O)C(F)(F)F.O=C(O)C(F)(F)F | 0.8031
22 | COCC1CN(c2ccc(C#N)c(Cl)c2)CCO1 (stereo not drawn) | -25.31
23 | CN(Cc1ccco1)[C@@H]1CN(Cc2cccnc2)[C@@H]2CCCO[C@H]12.O=C(O)C(F)(F)F.O=C(O)C(F)(F)F.O=C(O)C(F)(F)F | 8.312
24 | COCC1CC2(CCNCC2)CN1c1ncccn1 (stereo not drawn) | -4.112
25 | COC[C@@H]1CCC[C@]12CN(Cc1cccc(C)n1)CCO2.O=C(O)C(F)(F)F.O=C(O)C(F)(F)F | 6.622
26 | Cn1cc(C2=CCN(CCCOc3ccc(C(N)=O)cc3)CC2)cn1 | -2.558

Row | SMILES | Percent Effect [%]
27 | Cc1ccc(Cl)cc1-n1nnnc1C1(N2CCCC2)CCCCC1 | -13.17
28 | CN1CC[C@@H]2OC[C@H](C(=O)N(C)Cc3ccccn3)C[C@@H]2C1.O=C(O)C(F)(F)F.O=C(O)C(F)(F)F | 91.38
29 | Cc1nc(N2C[C@H]3CC[C@@H](C2)N3)nc2cc(S(C)(=O)=O)ccc12 | 4.923
30 | CN(C)c1ncc2c(n1)C1(CCN(Cc3cccnc3)C1)COC2 (stereo not drawn) | -5.079
31 | CC(=O)c1cc(CC(=O)N2CCN(CCOc3ccccc3)CC2)cs1 | -5.45
32 | CS(=O)(=O)N1CCC(Nc2ccc(C#N)c(C(F)(F)F)c2)CC1 | -23.63
33 | Cc1ccc([C@]2(O)CC[C@H]3CN(Cc4ccccc4F)C[C@H]32)nc1.O=C(O)CC(O)(CC(=O)O)C(=O)O | 152.5
34 | Cc1cnc(N2C[C@H]3CCN(CC4CC4)C[C@H]3C2)nc1.O=C(O)C(F)(F)F | 15.24
35 | Cc1ncsc1CN1C[C@@H](OCc2ccccn2)[C@H]2OCCC[C@H]21.O=C(O)C(F)(F)F.O=C(O)C(F)(F)F.O=C(O)C(F)(F)F | -3.232
36 | CCn1ccnc1CN1CCCN(C(=O)Cc2ccccc2C)CC1 | 129.6
37 | O=C(Cc1cccc(F)c1)N1CCN2C[C@H](Oc3cncnc3)C[C@H]2C1.O=C(O)C(F)(F)F | 1.194
38 | O=C(O)C(F)(F)F.O=C(O)C(F)(F)F.c1ccc(CN2C[C@H]3CCC[C@@]3(COCC3CC3)C2)nc1 | 8.685
39 | Cl.O=C(Cc1ccc(F)cc1)N1CCN(CC(O)C2CC2)CC1 (stereo not drawn) | -12.59
40 | O=C(c1cccnc1)N1CCO[C@@H]2CNC[C@@H]21 | 100.8
41 | COCCn1c(C(=O)NCc2n[nH]c(C)n2)cc2ccccc21 | -4.273
42 | CN1[C@@H](C(=O)NCC2CC2)C[C@@H]2CN(c3ncccn3)C[C@@H]21 | -3.694
43 | CCN1CCC12CCN(C(=O)c1cc(C)on1)C2.O=C(O)C(F)(F)F (stereo not drawn) | -17.49
44 | CCS(=O)(=O)N1CCc2ccc(NC(=O)Nc3cccc(C#N)c3)cc21 | 97.92
45 | Cc1cc(C(=O)N2CCC3(CCN3Cc3ccc(F)cc3)C2)no1.O=C(O)C(F)(F)F (stereo not drawn) | -18.68
46 | O=C(CN1CCN(C(=O)Cc2ccc3c(c2)OCCO3)CC1)NC1CC1 | 5.479
47 | N#Cc1ccc(NC2CCN(c3ncccn3)CC2)cc1Cl | -9.238
48 | O=C(O)C(F)(F)F.O=C(O)C(F)(F)F.O=C(O)C(F)(F)F.c1ccc(CO[C@@H]2CN(Cc3cccnc3)[C@@H]3COC[C@@H]32)nc1 | 110.7
49 | O=C(O)C(F)(F)F.O=C(O)C(F)(F)F.O=C1[C@H]2CN(Cc3ccoc3)C[C@H]2CN1Cc1ccncc1 | 1.4
50 | COCCN1CCCC12CCN(Cc1cccnc1OC)CC2.O=C(O)C(F)(F)F.O=C(O)C(F)(F)F | -1.646
51 | Cn1ccnc1CN1CC2(CCN(Cc3ccncc3)C2)C1 | -5.589
52 | Cc1cc(CN2CC[C@H]3[C@H]2CCN3C)oc1C.O=C(O)C(F)(F)F.O=C(O)C(F)(F)F | 2.968

Row | SMILES | Percent Effect [%]
53 | O=C(O)C(F)(F)F.c1cnc(N2CCCC3(CCN(CC4CCC4)C3)C2)nc1 (stereo not drawn) | -2.816
54 | O=C(NCc1ccccn1)[C@]12COC[C@H]1CN(Cc1ccsc1)C2.O=C(O)C(F)(F)F.O=C(O)C(F)(F)F | 103
55 | Cc1ccc2c(c1)C(NC(C)C)CC21CCNCC1.Cl (stereo not drawn) | -5.487
56 | CC(C)CN1CCC2(CC1)C(=O)Nc1ccc(C(=O)NC(C)C)cc12.O=C(O)C(F)(F)F | 99.87
57 | CCn1cc(CN2CCCN(C(=O)Cc3cccs3)CC2)cn1 | -6.845
58 | Cc1noc([C@@H]2C[C@H]3OCC[C@H]3N(C(C)C)C2)n1.O=C(O)C(F)(F)F | 82.77
59 | CCn1cc(CN2CCCN(C(=O)Cc3ccc(C)nc3)CC2)cn1 | 6.063
60 | CN1CCC2(CC1)C(=O)N(C)c1ccc(F)cc12.Cl | -19.58
61 | COc1cc(N2CCN(CC3CC3)c3nc(C)ccc3C2)ncn1 | 95.93
62 | N#Cc1cccc(C(=O)NS(=O)(=O)c2ccc(C#N)c(Cl)c2)c1 | -1.961
63 | O=C1CO[C@H]2CN(Cc3cccnc3)C[C@H]2N1 | 0.8904
64 | CC(C)=CCN1C[C@H]2CC[C@@H]1CN(S(=O)(=O)c1cccnc1)C2 | -24.05
65 | CN(c1ncccc1C#N)C1CCN(Cc2ccncc2)CC1 | -9.884
66 | Cc1nc(O)cc(CNC(=O)CC[C@@H]2CCCN3CCCC[C@H]23)n1 | -12.46
67 | CN(C)CCN1CCN(Cc2nccs2)Cc2cccnc21.O=C(O)C(F)(F)F.O=C(O)C(F)(F)F.O=C(O)C(F)(F)F | 88.3
68 | CC(=O)N1CCOCC2(CCCNC2)C1 (stereo not drawn) | -30.9
69 | CCN1CCOCC2(CCCN(C(=O)c3ccncc3F)C2)C1.O=C(O)C(F)(F)F (stereo not drawn) | 92.47
70 | CCC(CC)C(=O)N1CCOC2(CNC2)C1 | -30.77
71 | C/C(=C\c1ccco1)CN(C)C(C)Cc1ccccn1 (stereo not drawn) | -10.17
72 | O=C(NC[C@]12COC[C@H]1CN(Cc1ccncc1)C2)c1ccno1.O=C(O)C(F)(F)F.O=C(O)C(F)(F)F | -6.901
73 | CN(C)Cc1cncc2c1CCN(CC(=O)N(C)C)C2 | 91.67
74 | COCC(=O)N1CC[C@H]2[C@H]1CCN2CC(C)C | -1.269
75 | CC(C)c1nccc([C@H]2C[C@@H]3CCN(Cc4ccco4)C[C@H]3O2)n1 | -3.761
76 | O=C(O)C(F)(F)F.c1cnc(N2CCOCC3(CN(Cc4ccsc4)CCO3)C2)nc1 (stereo not drawn) | -6.179
77 | CCC(=O)N1CCN(Cc2cnc(C)nc2)[C@H]2CS(=O)(=O)C[C@H]21 | 99.52
78 | NCC1(c2cccc(C(F)(F)F)c2)CCOCC1 | -0.8853
